According to PubChem BioAssay:
Where “and” joins values, the source holds several entries; their conditions need not be identical. Equal values may be shown once. For some assays here: Potency and affinity values are given separately. Calls of active or inactive are those of the source.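 How the source made its calls, unless noted: active means thallium flux through the channel raised or lowered by more than 3 SD from vehicle-only wells, actives on both sides; inactive means the rest.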

Tests used:
[1] = polyglutamine-triggered caspase-3 activation inhibitors, cell-based (AID 1583); details: polyglutamine-induced caspase-3 activation, cell assay; stronger effect = higher value;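 tested at 10 µM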
[2] = suppressors of polyQ aggregation in yeast, 75Q-TubU reporter (AID 1593); details: Yeast 75Q polyglutamine aggregation reporter
[3] = rescue of polyQ-huntingtin neuronal dysfunction in worms, whole organism, C. elegans mechanosensory neurons, N-terminal huntingtin (AID 1599); details: touch response, stronger effect = higher value
[4] = inhibitors of mitochondrial cytochrome c release, biochemical, purified mitochondria (AID 1603); details: stronger effect = lower value;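 further: mouse liver mitochondria challenged with calcium chloride; signal normalized to the plate average as 100%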
[5] = inhibitors of polyQ protein aggregation (AID 1604); details: polyglutamine-induced protein aggregation inhibition assay; stronger effect = higher value; tested at 2.5 µM
[6] = enhancers of glutamate uptake in motor neurons, MN-1 cell line (AID 1612); details: MN-1 motor neuron cells, stronger effect = higher value;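 further: tested at 1 µM final; 0% = mean of DMSO vehicle wells on each plate; positive means more glutamate uptake than control and negative means less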
[7] = suppressors of polyglutamine aggregation in yeast, 75Q-TubH (AID 1616); details: S. cerevisiae 75Q-TubH polyglutamine aggregation suppression; stronger effect = higher value
[8] = Cy5 fluorescence interference with SSB-bound oligo, artefact control for HCV NS3 helicase inhibitor project, biochemical, NIH Clinical Collection, E. coli SSB (AID 743268; call rule not given here)
[9] = tested on: Hepatitis C virus NS3 helicase; test: HCV NS3 helicase inhibitors, primary screen, biochemical, fluorescence polarization, NIH Clinical Collection (AID 743270; call rule not given here); details: NS3 helicase binding to Cy5-dT15 DNA, stronger effect = higher value, concentration not given here
[10] = target: Single-stranded DNA-binding protein (Escherichia coli (strain K12)) (UniProt P0AGE0); test: E. coli SSB displacement from DNA, counter-screen for HCV NS3 helicase inhibitor project, biochemical, fluorescence polarization, NIH Clinical Collection (AID 743271; in the data active means inhibition above about 28%); details: stronger effect = higher value, concentration not given here
[11] = fluorescence interference in NS3h assay format, artefact control for HCV NS3 helicase inhibitor project, biochemical, NIH Clinical Collection (AID 743272; call rule not given here;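 further: HCV NS3 helicase with a Cy5 labelled single stranded DNA probe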); details: fluorescence interference counterscreen, stronger effect = lower value
[12] = viability rescue of complex I mutant cybrids, primary screen, cell-based, galactose medium, ATP luminescence (AID 1645843;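 active means z-score of at least 1.8 in each of two replicates, scored against plate mean and spread of sample wells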;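 further: positive z means more ATP and so rescue of galactose-driven cybrid death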); details: complex I mutant cybrid cells, 72 h, stronger effect = higher value
F380Y/beta4 = test: modulators of BK channel variants, profiling panel, selectivity assay, cell-based, U2OS BacMam, thallium flux, beta subunits (AID 1259406); details: at 30 µM;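 further: initial slope of Thallos dye fluorescence rise after thallium is added; log ratio against the mean of 0.3% DMSO vehicle wells on the same plate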
[13] = target: Calcium-activated potassium channel subunit alpha-1 (Homo sapiens) + Leucine-rich repeat-containing protein 26 (Homo sapiens) (UniProt Q12791+Q2I0M4); test: as above; details: F380Y/Slo1WT/gamma1, at 30 µM
Sequence of Calcium-activated potassium channel subunit alpha-1 (Homo sapiens) + Leucine-rich repeat-containing protein 26 (Homo sapiens) (Q2I0M4 whole entry, looked up, one chain of several): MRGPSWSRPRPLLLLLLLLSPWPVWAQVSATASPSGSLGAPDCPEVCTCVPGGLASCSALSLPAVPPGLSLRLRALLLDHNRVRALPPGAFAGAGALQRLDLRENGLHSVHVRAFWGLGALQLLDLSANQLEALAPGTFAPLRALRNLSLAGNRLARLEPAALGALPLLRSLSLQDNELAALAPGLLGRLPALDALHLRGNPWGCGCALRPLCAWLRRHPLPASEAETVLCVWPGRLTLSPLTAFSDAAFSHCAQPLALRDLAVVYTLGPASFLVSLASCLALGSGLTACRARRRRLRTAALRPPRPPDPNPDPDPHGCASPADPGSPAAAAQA

R275C = test: as above; details: at 30 µM
R275C/beta1 = test: as above; details: at 30 µM
R275C/beta2Delta = test: as above; details: at 30 µM
R275C/beta4 = test: as above; details: at 30 µM
R275C/Slo1WT/beta2 = test: as above; details: at 30 µM
[14] = LFS_MB_P medulloblastoma growth inhibition, cell-based, chromothripsis tumors, cisplatin or BGB combos (AID 1671449; in the data active means inhibition above about 80%;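 further: cells exposed for 96 hours; 0% = vehicle DMSO and 100% = killing by high DMSO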); details: LFS_MB_P medulloblastoma cells

## CC1=C(CC(=O)O)c2cc(F)ccc2/C1=C\c1ccc(S(C)=O)cc1 (stereo not drawn)
[1]
  inhibition: 12.6%
[2]
  score: 0.78
[3]
  rescue above control: -1.24
[4]
  cytochrome c release ratio: 0.97
[5]
  inhibition of aggregation: 78.9%
[6]
  glutamate uptake change: 3.54%
[7]
  aggregation suppression score: 1.01
[8]
  fluorescence ratio: 1.04 (inactive)
[9]
  inhibition: -7.73% (inactive)
[10]
  inhibition: -3.53% (inactive)
[11]
  fluorescence ratio: 1.01 (inactive)
[12]
  z-score: -0.94 (inactive) and -0.735 (inactive) and -0.12 (inactive)
F380Y/beta4
  log fold change Tl+ flux: 0.0346 (inactive)
[13]
  log fold change Tl+ flux: 0.0386 (inactive)
R275C
  log fold change Tl+ flux: -0.0121 (inactive)
R275C/beta1
  log fold change Tl+ flux: -0.0305 (inactive)
R275C/beta2Delta
  log fold change Tl+ flux: -0.0296 (inactive)
R275C/beta4
  log fold change Tl+ flux: 0.044 (inactive)
R275C/Slo1WT/beta2
  log fold change Tl+ flux: 0.0257 (inactive)

## Cc1noc(NS(=O)(=O)c2ccc(N)cc2)c1C
[1]
  inhibition: 16.5%
[2]
  score: 1.57
[3]
  rescue above control: -13
[4]
  cytochrome c release ratio: 0.89
[5]
  inhibition of aggregation: 1.83%
[6]
  glutamate uptake change: -4.32%
[7]
  aggregation suppression score: 1.13
[12]
  z-score: -0.585 (inactive) and 0.925 (inactive)
F380Y/beta4
  log fold change Tl+ flux: -0.0245 (inactive)
[13]
  log fold change Tl+ flux: 0.0135 (inactive)
R275C
  log fold change Tl+ flux: -0.023 (inactive)
R275C/beta1
  log fold change Tl+ flux: -0.0138 (inactive)
R275C/beta2Delta
  log fold change Tl+ flux: 0.00261 (inactive)
R275C/beta4
  log fold change Tl+ flux: -0.0229 (inactive)
R275C/Slo1WT/beta2
  log fold change Tl+ flux: -0.0743 (inactive)

## CCC(C)(C)C(=O)O[C@H]1C[C@@H](C)C=C2C=C[C@H](C)[C@H](CC[C@@H]3C[C@@H](O)CC(=O)O3)[C@H]21
[8]
  fluorescence ratio: 1.04 (inactive)
[9]
  inhibition: -1.36% (inactive)
[10]
  inhibition: 6.39% (inactive)
[11]
  fluorescence ratio: 0.92 (inactive)
[12]
  z-score: -1.4 (inactive) and -0.73 (inactive) and -0.85 (inactive)
F380Y/beta4
  log fold change Tl+ flux: -0.0747 (inactive)
[13]
  log fold change Tl+ flux: 0.0806 (active)
R275C
  log fold change Tl+ flux: 0.0702 (inactive)
R275C/beta1
  log fold change Tl+ flux: 0.116 (active)
R275C/beta2Delta
  log fold change Tl+ flux: 0.0611 (inactive)
R275C/beta4
  log fold change Tl+ flux: 0.067 (inactive)
R275C/Slo1WT/beta2
  log fold change Tl+ flux: -0.0513 (inactive)

## CCN(CC)CCCC(C)Nc1ccnc2cc(Cl)ccc12 (stereo not drawn)
[1]
  inhibition: 9.86%
[2]
  score: 1.1
[3]
  rescue above control: 4.09
[4]
  cytochrome c release ratio: 1.15
[5]
  inhibition of aggregation: 68.5%
[6]
  glutamate uptake change: -7.63%
[7]
  aggregation suppression score: 1.49
[12]
  z-score: -1.02 (inactive) and -1.18 (inactive)

## CCOC(=O)[C@H](CCc1ccccc1)N[C@H]1CCc2ccccc2N(CC(=O)O)C1=O
[8]
  fluorescence ratio: 1.03 (inactive)
[9]
  inhibition: -1.98% (inactive)
[10]
  inhibition: 2.98% (inactive)
[11]
  fluorescence ratio: 1.04 (inactive)
[12]
  z-score: 0.145 (inactive)
F380Y/beta4
  log fold change Tl+ flux: 0.0138 (inactive)
[13]
  log fold change Tl+ flux: 0.0131 (inactive)
R275C
  log fold change Tl+ flux: 0.0199 (inactive)
R275C/beta1
  log fold change Tl+ flux: -0.0262 (inactive)
R275C/beta2Delta
  log fold change Tl+ flux: 0.041 (inactive)
R275C/beta4
  log fold change Tl+ flux: -0.0252 (inactive)
R275C/Slo1WT/beta2
  log fold change Tl+ flux: -0.00529 (inactive)

## Clc1cccc(Cl)c1NC1=NCCN1
[1]
  inhibition: 5.5%
[2]
  score: 1.4
[3]
  rescue above control: 13.6
[4]
  cytochrome c release ratio: 1.31
[5]
  inhibition of aggregation: 86.9%
[6]
  glutamate uptake change: 13.8%
[7]
  aggregation suppression score: 1.85
[8]
  fluorescence ratio: 1.05 (inactive)
[9]
  inhibition: -2.77% (inactive)
[10]
  inhibition: -2.41% (inactive)
[11]
  fluorescence ratio: 1.02 (inactive)
F380Y/beta4
  log fold change Tl+ flux: -0.00138 (inactive)
[13]
  log fold change Tl+ flux: 0.0127 (inactive)
R275C
  log fold change Tl+ flux: -0.0635 (inactive)
R275C/beta1
  log fold change Tl+ flux: 0.000941 (inactive)
R275C/beta2Delta
  log fold change Tl+ flux: -0.00732 (inactive)
R275C/beta4
  log fold change Tl+ flux: 0.0373 (inactive)
R275C/Slo1WT/beta2
  log fold change Tl+ flux: 0.0101 (inactive)

## NC12CC3CC(CC(C3)C1)C2
[1]
  inhibition: -8.1%
[2]
  score: 1.77
[3]
  rescue above control: -3.19
[4]
  cytochrome c release ratio: 0.94
[5]
  inhibition of aggregation: 63.2%
[6]
  glutamate uptake change: -5.28%
[7]
  aggregation suppression score: 1.59
[8]
  fluorescence ratio: 0.99 (inactive)
[9]
  inhibition: -0.45% (inactive)
[10]
  inhibition: -1.24% (inactive)
[11]
  fluorescence ratio: 0.97 (inactive)
[12]
  z-score: 0.28 (inactive) and 0.225 (inactive) and 0.335 (inactive)
F380Y/beta4
  log fold change Tl+ flux: 0.0492 (inactive)
[13]
  log fold change Tl+ flux: 0.0152 (inactive)
R275C
  log fold change Tl+ flux: -0.00425 (inactive)
R275C/beta1
  log fold change Tl+ flux: 0.0102 (inactive)
R275C/beta2Delta
  log fold change Tl+ flux: 0.045 (inactive)
R275C/beta4
  log fold change Tl+ flux: -0.0136 (inactive)
R275C/Slo1WT/beta2
  log fold change Tl+ flux: 0.0148 (inactive)

## O=C1CCC(N2C(=O)c3ccccc3C2=O)C(=O)N1 (stereo not drawn)
[1]
  inhibition: 8.81%
[2]
  score: 1.27
[3]
  rescue above control: 21.9
[4]
  cytochrome c release ratio: 1.09
[5]
  inhibition of aggregation: 81%
[6]
  glutamate uptake change: -12.1%
[7]
  aggregation suppression score: 1.48
[8]
  fluorescence ratio: 1.04 (inactive)
[9]
  inhibition: -1.36% (inactive)
[10]
  inhibition: -1.24% (inactive)
[11]
  fluorescence ratio: 0.99 (inactive)
F380Y/beta4
  log fold change Tl+ flux: 0.0329 (inactive)
[13]
  log fold change Tl+ flux: -0.00962 (inactive)
R275C
  log fold change Tl+ flux: 0.0291 (inactive)
R275C/beta1
  log fold change Tl+ flux: -0.0697 (inactive)
R275C/beta2Delta
  log fold change Tl+ flux: 0.0347 (inactive)
R275C/beta4
  log fold change Tl+ flux: -0.108 (inactive)
R275C/Slo1WT/beta2
  log fold change Tl+ flux: -0.0685 (inactive)

## c1ccc([C@H]2CN3CCSC3=N2)cc1
[1]
  inhibition: 60.8%
[2]
  score: 1.41
[3]
  rescue above control: -9.67
[4]
  cytochrome c release ratio: 0.88
[5]
  inhibition of aggregation: 72.2%
[6]
  glutamate uptake change: 4.54%
[7]
  aggregation suppression score: 1.54
[12]
  z-score: 0.83 (inactive) and -0.1 (inactive)

## c1ccc(CC2=NCCN2)cc1
[1]
  inhibition: 7.62%
[2]
  score: 1.26
[3]
  rescue above control: -6.48
[4]
  cytochrome c release ratio: 1.14
[5]
  inhibition of aggregation: 87%
[6]
  glutamate uptake change: 1.58%
[7]
  aggregation suppression score: 1.3
[8]
  fluorescence ratio: 1.05 (inactive)
[9]
  inhibition: -2.27% (inactive)
[10]
  inhibition: -0.48% (inactive)
[11]
  fluorescence ratio: 1.01 (inactive)
[12]
  z-score: 0.495 (inactive)
F380Y/beta4
  log fold change Tl+ flux: -0.03 (inactive)
[13]
  log fold change Tl+ flux: -0.0313 (inactive)
R275C
  log fold change Tl+ flux: -0.0482 (inactive)
R275C/beta1
  log fold change Tl+ flux: 0.0322 (inactive)
R275C/beta2Delta
  log fold change Tl+ flux: -0.00877 (inactive)
R275C/beta4
  log fold change Tl+ flux: 0.0215 (inactive)
R275C/Slo1WT/beta2
  log fold change Tl+ flux: 0.0521 (inactive)

## S=c1nc[nH]c2nc[nH]c12
[1]
  inhibition: 26.7%
[2]
  score: 1.45
[3]
  rescue above control: -8.7
[4]
  cytochrome c release ratio: 0.93
[5]
  inhibition of aggregation: 66.2%
[6]
  glutamate uptake change: 12.1%
[7]
  aggregation suppression score: 1.29
[8]
  fluorescence ratio: 1.03 (inactive)
[9]
  inhibition: -1.36% (inactive)
[10]
  inhibition: 0.29% (inactive)
[11]
  fluorescence ratio: 0.99 (inactive)
[12]
  z-score: 2.91 (active)
[14]; at 0.5 µM, stronger effect = higher value
  inhibition: -16.7% (inactive) and -25.3% (inactive) and -23.4% (inactive)
[14]; measured here: combination with BGB IC20, at 0.005 µM
  inhibition: -9.64% and 14% and 16.4%
[14]; measured here: combination with BGB IC40, at 0.005 µM
  inhibition: -23.4% and -1.54% and -20.6%
[14]; measured here: combination with BGB IC40, at 0.05 µM
  inhibition: -13.7% and 4.76% and 13.1%
[14]; measured here: combination with cisplatin, at 0.5 µM, stronger effect = higher value
  inhibition: -46.7% and -35.2% and -28.2%
[14]; measured here: combination with cisplatin, at 5 µM, stronger effect = higher value
  inhibition: -18.6% and -9.9% and -19.4%
F380Y/beta4
  log fold change Tl+ flux: -0.00864 (inactive)
[13]
  log fold change Tl+ flux: -0.0406 (inactive)
R275C
  log fold change Tl+ flux: -0.0342 (inactive)
R275C/beta1
  log fold change Tl+ flux: 0.0271 (inactive)
R275C/beta2Delta
  log fold change Tl+ flux: -0.0376 (inactive)
R275C/beta4
  log fold change Tl+ flux: -0.0907 (inactive)
R275C/Slo1WT/beta2
  log fold change Tl+ flux: 0.0711 (inactive)
